Most compounds without a hit are left out; they make up all but 10% or so of the library.
NS1 function inh: blocks influenza NS1 protein function. 270,000 tested, 0.4% active. AID 2326. Potency, µM (titrated, usually from 46.1 µM); calls by dose curve; also: actives are rising curves; nearly all actives have a fitted effect of over 50% in size
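Compounds were scored for reversing the slow growth caused by influenza A NS1 in S. cerevisiae, measured by optical density at 600 nm. Assay medium contained 2% galactose at pH 6.0; NS1-free yeast of the same strain were the positive control.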
Pf growth 48h: inhibits P. falciparum growth in the first generation, 48 h; P. falciparum luciferase growth in erythrocytes, 48 h; Potency, µM (top dose mostly 28.7 µM), usual class: inhibitors; 310,000 tested, 5.9% active; AID 504832
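First compound was added to culture medium, then infected red cells at 0.1% parasitemia and 2% hematocrit (final). After incubation at 37 C under 5% CO2, luciferase detection reagent was dispensed and light output recorded.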
Pf growth 96h: inhibits malaria parasite growth, 96 h. P. falciparum luciferase reporter growth, 96 h. 320,000 tested, 6.9% active. Potency, µM (titrated, usually from 28.7 µM), most hits filed as inhibitors
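Compounds incubated with erythrocytes infected by luciferase-expressing P. falciparum (2% hematocrit, 0.05% parasitemia final) for 96 hours, 37 C in 5% CO2. Growth inhibition scored as decreased luciferase luminescence.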
SARS PLP yeast: inhibitors of SARS-CoV papain-like protease in yeast; S. cerevisiae expressing SARS-CoV PLpro, growth rescue; 330,000 tested, 0.19% active; Potency, µM (highest dose often 32.9 µM), usual class: activators; calls by dose curve; also: nearly all actives have a fitted effect of over 55% in size
Each line names hits and unclear results; the compound was inactive in the other large screens. Unless noted, calls follow the shape of the dose curve; as a rule, active = well fitted inhibition curve with a large enough effect; inconclusive = small, poorly fitted or top-dose-only effect, or another doubt; inactive = no such curve, though single readings can be large or run the other way.

COc1cccc(NC(=S)NNC(=O)C(C)n2nc(C)c([N+](=O)[O-])c2C)c1 (stereo not drawn)	Pf growth 96h inconclusive
COc1ccc(/C=C/C(=O)OCC(=O)NC2CCCC2)cc1	none (no result: NS1 function inh)
OC(CNC1CCCc2ccccc21)COc1ccc2ccccc2c1 (stereo not drawn)	Pf growth 48h inconclusive, Pf growth 96h inconclusive
CC1(C)Cc2c(cnn2-c2ccccc2)-c2c1c1ccccc1n2CC(O)CCl (stereo not drawn)	Pf growth 48h 12µM, Pf growth 96h inconclusive
Cc1ccn2c(NC3CCCC3)c(-c3ccccn3)nc2c1	Pf growth 96h inconclusive (no result: NS1 function inh)
CC(=O)Nc1ccc(OC(=O)c2ccccc2O)cc1	none (no result: NS1 function inh, SARS PLP yeast)
CCOc1ccccc1NC(=O)NNC(=O)c1ccc2ccccc2c1	none
COc1ccccc1NC(=O)C1=C(C)Nc2nc(SCc3cccc(F)c3)nn2C1c1ccc(C(=O)O)cc1 (stereo not drawn)	none (no result: NS1 function inh)
CCN(CC)CCNC(=O)c1ccc(NC(=O)c2cccc(S(=O)(=O)N3CCc4ccccc43)c2)cc1	Pf growth 48h 0.74µM, Pf growth 96h 1µM (no result: NS1 function inh)
CCOc1ccc(NS(=O)(=O)c2c(C)nc3sc(CC)nn3c2=O)cc1	none
CC(C)C(c1nnnn1Cc1ccco1)N1CCN(C2CCCC2)CC1 (stereo not drawn)	NS1 function inh inconclusive
COc1cc(-c2nc3ccccn3c2NCc2ccccc2)ccc1SC1CCCCC1	Pf growth 48h 5.2µM, Pf growth 96h inconclusive (no result: NS1 function inh)
Cc1ccc(C)c(N(CC(=O)NC2CCCC2)C(=O)CCC(=O)Nc2cc(C)on2)c1	none
Cn1c(=O)c2c(n3cnnc13)-c1ccccc1CC21CCCC1	Pf growth 48h inconclusive, Pf growth 96h inconclusive
COc1ccc(OC)c(C(c2nnnn2Cc2ccco2)N2CCN(C)CC2)c1 (stereo not drawn)	Pf growth 96h inconclusive
CC(=O)c1ccc(OC(=O)N(c2ccccc2)c2ccccc2)cc1	none (no result: Pf growth 48h)
CCCCCC(=O)Nc1ccc(C(=O)COC(=O)CN2C(=O)NC3(CCCC3)C2=O)cc1	none (no result: NS1 function inh)
O=C(COc1ccc(S(=O)(=O)N2CCCCC2)cc1)Nc1ccccc1F	Pf growth 48h 11.7µM
CCc1ccccc1OC[C@@H](O)CN[C@H]1CCCc2ccccc21	Pf growth 48h 1.85µM, Pf growth 96h 1.65µM (no result: NS1 function inh, SARS PLP yeast)
CCOc1ccccc1NC(=O)c1ccc2ccccc2c1	Pf growth 96h 12µM
O=c1cc(CN2CCN(c3ccccc3)CC2)c2c(ccc3ccccc32)o1	Pf growth 48h 13µM, Pf growth 96h 10µM
COc1cc(OC)c2c(C)cc(=O)oc2c1C(CCN1CCN(c2ccccc2)CC1)c1ccc2c(c1)OCO2 (stereo not drawn)	Pf growth 48h 3.29µM, Pf growth 96h 2.08µM
CCOC(=O)N1CCN(C(=O)c2cccn3c(=O)c4sccc4nc23)CC1	Pf growth 96h 2.3µM
Cc1ccc(S(=O)(=O)Nc2cccc(C(=O)NCCCn3ccnc3)c2)cc1F	Pf growth 48h inconclusive (no result: NS1 function inh)
Cc1oc(CC(C)C)cc1C(=O)Nc1cccc2ccccc12	none
Cc1cc(C(F)(F)F)n2nc(-c3cnn(C)c3C(F)(F)F)c(Cl)c2n1	Pf growth 48h 3.3µM, Pf growth 96h inconclusive
CN(C[C@H](c1ccccc1)N(C[C@H](Cc1ccccc1)N(CCc1ccccc1)N=O)N=O)N=O	Pf growth 48h inconclusive, Pf growth 96h 11.7µM
CCN(CCCNC(=O)CCCOc1cc(=O)n(C)c2ccccc12)Cc1ccccc1	Pf growth 96h inconclusive (no result: NS1 function inh)
CCOc1ccccc1NC(=O)c1ccc2[nH]c(C)c(C)c2c1	NS1 function inh inconclusive, Pf growth 48h 15µM, Pf growth 96h inconclusive
COc1cccc(C(c2nnnn2Cc2ccccc2)N2CCN(C(=O)c3ccco3)CC2)c1OC (stereo not drawn)	Pf growth 48h 9.28µM, Pf growth 96h inconclusive
CCOC(=O)c1sc2nc(C)c([N+](=O)[O-])c(COC)c2c1N	Pf growth 48h 10µM
CC(=O)N1c2ccc(S(=O)(=O)N3CCCC(C(=O)Nc4ccc(F)cc4)C3)cc2CC1C (stereo not drawn)	Pf growth 48h inconclusive
O=C(CN1CCN(C(=O)c2ccco2)CC1)Nc1cc(Cl)ccc1Cl	Pf growth 48h 1.04µM
CCOc1ccc(CCNC(=O)Nc2cccc(OC)c2)cc1OCC	Pf growth 48h inconclusive
COc1ccc(N2CCN(CCCNC(=O)Cn3c(=O)c4cccn4c4ccccc43)CC2)cc1	Pf growth 96h inconclusive, SARS PLP yeast inconclusive
Clc1ccc(/C=N/NC(=Nc2ccccc2)c2ccccn2)c(Cl)c1	none
O=c1[nH]c(C2CCCN(S(=O)(=O)Cc3ccccc3)C2)nc2c1nnn2Cc1cccc(Cl)c1 (stereo not drawn)	Pf growth 48h 12µM
N#Cc1ccc(NC(=O)N2CCC(c3nc4c(nnn4Cc4cccc(Cl)c4)c(=O)[nH]3)CC2)cc1	Pf growth 48h inconclusive, Pf growth 96h 7.4µM
CCOC(=O)N1CCN(C(=O)c2ccc3nc4ccc(Cl)cc4c(=O)n3c2)CC1	Pf growth 96h inconclusive
CCOc1ccccc1C(=O)NC1CCNCC1	Pf growth 96h 13.1µM
CC1(C)C2CC[C@]1(C)[C@@H](O)C2	none (no result: NS1 function inh, SARS PLP yeast)
